For 31 molecules, Potency and activity change, negative = inhibition results are on record in PubChem BioAssay (NCATS).

Each structure is given as a SMILES string. Results filed as inconclusive are left out. The source made the active and inactive calls. Unless noted, the call rests on the fitted dose curve.

Assay [1] can be described thus: Cytotoxicity counterscreen for inhibitors of SARS-CoV-2 cell entry (AID 1645845). Further: nearly all actives have a fitted effect of over 50% in size. To be noted: cell viability (SARS-CoV-2 entry assay cells); series mostly up to 57.1 µM. The method, boiled down: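 After a 15 min room-temperature ATPLite 1step step, luminescence reflected ATP remaining in HEK293-ACE2 cells exposed to compound for 1 h plus 48 h at 37 C, with percent activity set by cell and no-cell controls.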
For orientation: The purpose of a counterscreen is to sort out artefacts and off-target activity.

Assay [2] is described as follows: Confirmatory qHTS to identify inhibitors of SARS-CoV-2 cell entry (AID 1645844). Further: nearly all actives have a fitted effect of over 45% in size. To be noted: SARS-CoV-2 pseudotyped particle cell entry, luciferase; series mostly up to 57.2 µM. The method, boiled down:
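Using stable human ACE2 Expi293F cells, compounds preincubated 1 hr before spike pseudoparticle infection; luciferase signal after 48 hr at 37C, 5% CO2, normalised to spike PP and no-fusion-protein PP wells.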

The nature of assay [3]: Primary qHTS to identify inhibitors of SARS-CoV-2 cell entry (AID 1645846). Further: nearly all actives have a fitted effect of over 45% in size. The conditions noted are these: SARS-CoV-2 pseudovirus cell entry assay, luminescence; activity change, negative = inhibition: at 57.1 µM (top of the series) unless noted; series mostly up to 57.1 µM. The method, boiled down: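 Luminescence readout (Bright-Glo luciferase) 48 h after pseudoparticle addition. HEK293-ACE2 cells, 1500/well; compound pre-incubation 1 h; Normalized to spike PP and bald PP.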
(In general: Quantitative high-throughput screening tests each substance at several concentrations.)

Assay [4] in a line: Primary qHTS for inhibitors of nuclear receptor binding SET domain protein 2 (NSD2) in an isogenic RCH-ACV NSD2 p.E1099K mutant (9B) (AID 1645876; active means well fitted curve in the direction sought with a large enough effect; an effect the other way counts as inactive or inconclusive; further: nearly all actives have a fitted effect of over 70% in size). To be noted: RCH-ACV NSD2 E1099K (9B) viability, CellTiter-Glo, 72 h; series mostly up to 44.9 µM.
Assay [5] in a line: Primary qHTS for inhibitors of nuclear receptor binding SET domain protein 2 (NSD2) in an RCH-ACV wild type WT cells (2C) (AID 1645877; active means well fitted curve in the direction sought with a large enough effect; an effect the other way counts as inactive or inconclusive; further: nearly all actives have a fitted effect of over 70% in size). The conditions noted are these: RCH-ACV (leukaemia line) NSD2 WT (2C) viability, CellTiter-Glo, 72 h; series mostly up to 44.9 µM.
Potency means the concentration at half of the fitted maximal effect.

With `CCCCc1ccc(NS(=O)(=O)c2ccc(C)c(C(=O)N3CCN(c4cccc(C)c4C)CC3)c2)cc1`, in assay [1], the Potency entry was “inactive”.

Consider `Cc1cc(Nc2cc(N3CCN(C)CC3)nc(Sc3ccc(NC(=O)C4CC4)cc3)n2)n[nH]1`, for which the Potency in assay [2] was 121 nM (active). As to `CCCS(=O)(=O)Nc1ccc(F)c(C(=O)c2c[nH]c3ncc(-c4ccc(Cl)cc4)cc23)c1F`, the Potency in assay [2] was 68.1 nM (active). Moreover, the Potency result in assay [1] is “inactive”. Also, the activity change, negative = inhibition in assay [3] was -8.78%. On to `CCc1c(C(=O)C(N)=O)c2c(OCC(=O)O)cccc2n1Cc1ccccc1`, for which the Potency entry in assay [2], in assay [4] and in assay [5] was “inactive” in each case. Further, the activity change, negative = inhibition in assay [3] was -66.7%. For `CN1CC[C@@H](c2c(O)cc(O)c3c(=O)cc(-c4ccccc4Cl)oc23)[C@@H](O)C1`, the Potency in assay [2] is 1210 nM (active). In the case of `COc1cc(Nc2ncc3c(n2)-c2ccc(Cl)cc2C(c2c(F)cccc2OC)=NC3)ccc1C(=O)O`, the Potency in assay [2] is 10.8 nM (active). For the same molecule, the Potency entry in assay [1] is “inactive”. Moreover, in assay [3], the activity change, negative = inhibition was -83%. Regarding `COc1cc2nccc(Oc3ccc(NC(=O)C4(C(=O)Nc5ccc(F)cc5)CC4)cc3)c2cc1OC`, the Potency in assay [2] is 2150 nM (active). Moreover, in assay [1], the Potency entry is “inactive”. Turning to `COc1cccc2c1CCCC2CCCN1CCN(C2CCCCC2)CC1` (stereo not drawn), the Potency entry in assay [1] was “inactive”. As for `CC(C)(C)c1cnc(CSc2cnc(NC(=O)C3CCNCC3)s2)o1`, in assay [2], the Potency was 4290 nM (active). The Potency entry in assay [1] was “inactive”.

For `CNC(=O)c1cc(Oc2ccc(NC(=O)Nc3ccc(Cl)c(C(F)(F)F)c3)c(F)c2)ccn1`, the Potency in assay [2] is 8570 nM (active). As for `N#CCNC(=O)c1ccc(-c2ccnc(Nc3ccc(N4CCOCC4)cc3)n2)cc1`, the Potency is 9610 nM (active) in assay [2], 31600 nM (active) in assay [1] and 10000 nM (active) in assay [3].

For `CC(=O)c1c(C)c2cnc(Nc3ccc(N4CCNCC4)cn3)nc2n(C2CCCC2)c1=O`, the Potency in assay [2] is 17100 nM (active). For the same molecule, in assay [1], the Potency entry was “inactive”. `CNC(=O)c1cc(Oc2ccc(NC(=O)Nc3cc(C(C)(C)C)nn3-c3ccc4ncccc4c3)c(F)c2)ccn1`: the Potency entry in assay [1] is “inactive”. On to `CCCS(=O)(=O)Nc1ccc(F)c(C(=O)c2c[nH]c3ncc(Cl)cc23)c1F`, for which the Potency result in assay [1] is “inactive”.

`CS(=O)(=O)c1cccc(CNc2nc(Nc3ccc4c(c3)CCC(=O)N4)ncc2C(F)(F)F)c1`: the Potency in assay [2] is 192 nM (active).

Regarding `O=C(c1cc(Cc2n[nH]c(=O)c3ccccc23)ccc1F)N1CCN(C(=O)C2CC2)CC1`, in assay [2], the Potency is 27100 nM (active). For the same molecule, the Potency entry in assay [1] is “inactive”. On to `Cc1ccccc1-n1c(Cn2ncc3c(N)ncnc32)nc2cccc(C)c2c1=O`, for which, in assay [2], the Potency is 7640 nM (active). Besides, the Potency result in assay [1] is “inactive”. In addition, the activity change, negative = inhibition in assay [3] was -50.6%. Regarding `Cc1ccc(C(N)=O)cc1Nc1nccc(-c2cn(C(C)C)c3cnccc23)n1`, the Potency in assay [2] is 1710 nM (active); in assay [3] it was 8910 nM (active).

Regarding `Cc1cnc(-c2cnc(NCCNc3ccc(C#N)cn3)nc2-c2ccc(Cl)cc2Cl)[nH]1`, the Potency entry in assay [1] is “inactive”.

Regarding `CC(=O)Nc1ccc([C@H](C)C(=O)Nc2ncc(C(C)C)s2)cc1`, the Potency in assay [2] is 4820 nM (active); in assay [3], 3550 nM (active). For `COc1cc([C@@H]2c3cc4c(cc3[C@@H](O)C3COC(=O)C32)OCO4)cc(OC)c1O` (stereo partly drawn), the Potency in assay [2] was 1710 nM (active); in assay [4], 417 nM (active); in assay [5], 372 nM (active). In assay [1], the Potency result is “inactive”. `CCOc1ccn(-c2ccc(F)cc2)c(=O)c1C(=O)Nc1ccc(Oc2ccnc(N)c2Cl)c(F)c1`: the Potency entry in assay [1] was “inactive”. On the same count and under the same terms, to `CC(C)(N)C(=O)N[C@H](COCc1ccccc1)C(=O)N1CCC2(CC1)CN(S(C)(=O)=O)c1ccccc12` belongs “inactive”; to `CC(C)Oc1cc(Nc2nc(N[C@@H](C)c3ccc(F)cn3)ncc2Cl)[nH]n1`, “inactive”; to `N#CC[C@H](C1CCCC1)n1cc(-c2ncnc3[nH]ccc23)cn1`, “inactive”. As to `Cc1cc(Nc2nc(N[C@@H](C)c3ncc(F)cn3)ncc2Cl)n[nH]1`, the Potency in assay [2] was 2710 nM (active). The activity change, negative = inhibition in assay [3] was -52.3%. In the case of `O=C(O)c1ccc2c(c1)nc(Nc1cccc(Cl)c1)c1ccncc12`, in assay [2], the Potency was 2150 nM (active). `O=c1[nH]c(-c2ccc(C(F)(F)F)cc2)nc2c1CSCC2`: the Potency in assay [2] is 9610 nM (active). For the molecule `Cc1n[nH]c(C)c1Cc1sc2c(c1C(=O)N1C[C@H](O)CO1)c(=O)n(C)c(=O)n2CC(C)C`, the Potency in assay [2] is 393 nM (active). Besides, in assay [1], the Potency entry was “inactive”. In assay [3], the activity change, negative = inhibition is -55.4%.

Take `O=C(Nc1ccncc1)C(=O)c1cn(Cc2ccc(Cl)cc2)c2ccccc12`: the figures for the Potency in assay [2], in assay [4] and in assay [5] were 961 nM (active), 263 nM (active) and 235 nM (active), respectively. In addition, the Potency entry in assay [1] was “inactive”. Moreover, the activity change, negative = inhibition in assay [3] was -75.6%. `CC(C)(O)C(=O)Nc1ccc([N+](=O)[O-])c(C(F)(F)F)c1`: the Potency entry in assay [1] was “inactive”.
